Screens from PubChem.
A selection: hits, their analogues and other compounds. The true share with any hit is near 6.2%.
NTR1 ag: agonists of human NTR1, primary screen, imaging, U2OS cells, beta-arrestin-GFP, high content; activation, % at 20 µM; NTR1-U2OS beta-arrestin-GFP spot imaging, agonist mode; 330,000 compounds, 0.17% hits; Neurotensin receptor type 1 (Homo sapiens), P30989;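 active = activation at or above 40% of the spot to cytoplasm intensity ratio, with at least 20 cells analyzed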;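 note: 0% = DMSO without peptide and 100% = 100 nM NTR1 peptide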
Target sequence (P30989 whole entry, looked up): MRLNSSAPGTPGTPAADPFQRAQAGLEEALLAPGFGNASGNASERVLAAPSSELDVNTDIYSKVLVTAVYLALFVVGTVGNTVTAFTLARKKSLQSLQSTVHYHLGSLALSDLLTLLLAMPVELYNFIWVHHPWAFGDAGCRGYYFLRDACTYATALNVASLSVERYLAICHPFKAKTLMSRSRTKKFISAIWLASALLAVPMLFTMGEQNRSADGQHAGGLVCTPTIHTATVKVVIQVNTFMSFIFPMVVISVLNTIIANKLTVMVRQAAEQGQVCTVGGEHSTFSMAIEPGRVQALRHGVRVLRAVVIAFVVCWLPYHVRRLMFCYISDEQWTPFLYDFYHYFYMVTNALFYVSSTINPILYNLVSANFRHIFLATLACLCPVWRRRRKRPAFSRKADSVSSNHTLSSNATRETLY
SUMO Mot1 rescue: yeast Mot1-301 growth rescue at high temperature, primary screen, SUMOylation pathway inhibitor project, S. cerevisiae, ATP luminescence, 38.5C; S. cerevisiae Mot1-301 growth rescue; percent above DMSO median, 100 means doubled; AID 2716, 2010; 320,000 compounds, 1% hits; growth rescue, % at 18.8 µM;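 active = every valid replicate shows activation above 250% relative to neutral control wells; inactive = the rest, any valid replicate at or below 250%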;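 note: OY570 slx delta 5 strain wells were the positive control but not used for scaling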
Cardio protect: cardioprotection against H2O2-induced cell death, primary screen, uHTS, H9c2 cells, ATPLite luminescence. protection from H2O2 cell death, % at 20 µM. 360,000 compounds, 0.63% hits. H9c2 cardiomyocytes, H2O2 injury protection, 2 h;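 active = compounds giving at least 50% protection of heart cells from peroxide-induced death in the single-dose screen, raw or plate-pattern-corrected value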;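 note: 0% = DMSO wells with peroxide and 100% = DMSO wells without peroxide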
AI-2 QS modul: Vibrio harveyi AI-2 quorum sensing modulators, primary screen, JMH597 strain, luminescence/OD600 ratio | AID 2094, 2009 | 300,000 compounds, 0.4% hits | activity change, % at 7.5 µM | Vibrio harveyi JMH597 AI-2 luminescence/OD600 ratio, 9 h; hits give low values; strain lacks LuxN and CqsS sensors; 0 = neutral-control median; in the data active = activity change below about -75%, passing the limit was not always enough;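 note: luminescence divided by OD600 gain over 9 h not by final OD600 alone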
AHR activator: AHR activators, primary screen, cell-based, luminescence, luciferase reporter, human | Aryl hydrocarbon receptor (Homo sapiens), P35869 | AHR-responsive luciferase reporter cells | activation, % at 5 µM | 320,000 compounds, 2.5% hits; in the data active = activation above about 47%;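 note: 0% = vehicle wells and 100% = reference agonist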
NR3A LBD binder: binders of NR3A ligand-binding domain, primary screen, biophysical, differential scanning fluorimetry, uHTS | Tm shift relative to glycine control, % at 25 µM | Glutamate receptor ionotropic, NMDA 3A (GRIN3A) ligand-binding domain | AID 1259313, 2017 | 340,000 compounds, 2.5% hits | NR3A LBD differential scanning fluorimetry, Tm shift; 0% = protein alone, 100% = glycine-bound protein;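 active = melting temperature shift of at least 10% of the positive control shift, at one fixed dose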
* hit, by the source's call; i = inactive; . = no result shown.

SMILES | NTR1 ag | SUMO Mot1 rescue | Cardio protect | AI-2 QS modul | AHR activator | NR3A LBD binder
Cc1csc2ncc(C(=O)Nc3ccc4c(c3)OCCO4)c(=O)n12 | 2 | 8 | 1 | 41 | 11 | 0
C=CCN(Cc1ccc(Cl)s1)C(=O)c1cc(S(=O)(=O)N2CCOCC2)ccc1F | -1 | -8 | 3 | . | 3 | -1
CCN(CC(=O)NC(C)(C)C)C(=O)COc1c(Cl)cc(Cl)c2ccc(C)nc12 | 11 | 81 | 26 | -81* | 5 | -1
N#CC(C(=O)Nc1ccccc1)=C1Nc2ccccc2N1 | 3 | -12 | -1 | 12 | 78* | 0
CC(C)N1CCC1(C)C(=O)Nc1nc2ccccc2[nH]1 (stereo not drawn) | . | . | 5 | . | . | .
CCOc1cc(NC(=O)c2ccco2)c(OCC)cc1NC(=O)CCc1ccccc1OC | 4 | -10 | 20 | 10 | 18 | 15*
CCOC(=O)c1c(C)[nH]c(C)c1C(=O)COC(=O)Cc1ccc(OC)c(OC)c1 | 1 | -11 | -4 | . | 3 | -2
CCCCN(CC)c1nc(-c2ccncc2)nc2ccccc12 | 7 | 4 | 7 | 1 | 73* | -1
CC(=O)Nc1cc(-c2ccc(C(=O)N3CCOCC3)cc2)cn2c(-c3ccc(S(C)(=O)=O)cc3)cnc12 | . | . | 8 | . | . | .
O=C(OCC(=O)c1ccccc1Cl)C1=NN(c2ccccc2)C(=O)CC1 | 1 | 9 | 6 | . | -1 | 3
O=C(Nc1cc2nn(-c3ccccc3)nc2cc1Cl)c1ccco1 | 0 | -3 | -23 | 8 | 47* | -4
CNC(=S)N(CCc1c(C)[nH]c2ccc(F)cc12)Cc1cccnc1 | 2 | 354* | 3 | 11 | 4 | 0
O=C1CC(c2ccccc2)CC(O)=C1C=Nc1ccccc1Cl (stereo not drawn) | 3 | -6 | -2 | 3 | 7 | 7
COc1cccc(C(=O)N2CCC(C(=O)NCc3ccco3)CC2)c1 | -1 | 207 | -1 | 30 | -1 | -1
COc1cc(/C=N\NC(=O)c2cccnc2)ccc1OC(=O)c1ccccc1Cl | 19 | 4 | 55* | 15 | 14 | -10
CN(CC(=O)Nc1ccc(Cl)cc1)C(=O)CCC1CCCC1 | 0 | -12 | -5 | 16 | 2 | 2
COc1ccc2nc(N/C(N)=N/C(=S)Nc3c(C)cccc3C)nc(C)c2c1 | 3 | -5 | -1 | 2 | -5 | 24*
CC(=O)N1C(=O)C(=C2C=C(C)OC(C)=C2)c2ccccc21 | 0 | -15 | -9 | 19 | 55* | 2
COc1ccc(-c2csc(NC(=S)NC(=O)c3ccccc3)n2)cc1Br | 4 | 4 | 2 | 23 | -1 | 40*
C#CCOCCOCCOCCNc1nc(N2CCN(C(=O)CCCCCCCCCCNC(=O)[C@H]([C@@H](C)CC)n3cc(CCCCCN)nn3)CC2)nc(N2CCN(C(=O)CCCCCCCCCCNC(=O)[C@@H]([C@H](C)O)n3cc(C)nn3)CC2)n1 | 16 | -12 | -4 | . | 3 | 17*
CC1=NN(C(N)=S)C(=O)C1N=Nc1ccc(Cl)cc1 (stereo not drawn) | 0 | -7 | -3 | 11 | . | -1
CCCOc1ccc(NC(=O)CC2Nc3ccccc3NC2=O)cc1 (stereo not drawn) | 4 | 571* | 4 | 21 | 13 | -6
CC(C)CN=Cc1c(O)c([N+](=O)[O-])cc2oc3c(c12)CCCC3 | 14 | 56 | 95* | 17 | 1 | -5
O=c1c(-c2ccco2)[n+]([O-])c2ccccc2n1OCc1c(F)cccc1F | 0 | -14 | 17 | 19 | 49* | -1
Cn1cnnc1SCC(=O)NC1CCCN(Cc2ccccc2F)C1 (stereo not drawn) | 1 | 9 | 4 | . | 0 | -6
SMILES | NTR1 ag | SUMO Mot1 rescue | Cardio protect | AI-2 QS modul | AHR activator | NR3A LBD binder
O=C(c1ccc(Cl)cc1)C1CCCN(Cc2cccn2-c2cccnc2)C1 (stereo not drawn) | 2 | -3 | -8 | 15 | 20 | 0
O=C1Nc2ccccc2N=C(c2ccc3c(c2)OCO3)C1N(C(=O)c1ccc2ccccc2c1)C1CC1 (stereo not drawn) | . | . | -4 | . | . | .
Clc1ccccc1-c1nnc2sc(-c3ccncc3)nn12 | 2 | 1 | 9 | 10 | 17 | 1
COc1ccc(S(=O)(=O)N2CCC(C(=O)NCCC(=O)Nc3ccc(Cl)cc3)CC2)cc1 | 2 | -16 | -9 | 1 | 2 | 5
COc1ccc(OC)c(/C=N/NC(=O)Cc2nc3ccccc3[nH]2)c1 | -1 | 3 | 0 | 4 | 57* | -6
Cc1noc(C)c1COc1ccc(C(=O)OCC(=O)c2ccc3c(c2)OCCO3)cc1 | -1 | -7 | -1 | 7 | 2 | 11*
Cc1ccc(NC(=O)Nc2cccnc2)cc1Cl | . | 15 | -15 | 17 | . | 31*
CC(NC(=O)CSc1ncn[nH]1)c1ccc(Cl)cc1Cl (stereo not drawn) | 1 | . | -2 | 18 | . | -3
O=C(Nc1cc(S(=O)(=O)N2CCOCC2)ccc1O)c1ccc(NS(=O)(=O)c2ccc(Cl)s2)cc1 | 0 | 12 | 7 | 17 | -2 | 19*
COc1ccc(/C=N/NC(=O)c2cccnc2)c2ccccc12 | 0 | -6 | 13 | -1 | 26 | -12
O=C(CSc1nc2ccccc2o1)N/N=C/c1ccc(O)c(O)c1 | 3 | -1 | 67* | 2 | 9 | 10
O=C(COC(=O)CN1C(=O)c2ccccc2C1=O)Nc1cccc(F)c1 | -2 | 0 | -3 | . | 0 | 3
CC(=NCc1ccco1)c1c(C)[nH]n(-c2nc3ccccc3s2)c1=O | 1 | 353* | -11 | 13 | -18 | 1
Cc1ccc(NS(=O)(=O)c2ccc(-c3coc(C)n3)cc2)c(Cl)c1 | . | . | -9 | . | . | .
CCOC(=O)C1=C(c2ccccc2)Nc2ncnn2C1c1ccc(C(=O)O)cc1 (stereo not drawn) | 0 | -12 | 3 | 1 | 0 | -3
O=[N+]([O-])c1ccc(N2CCN(S(=O)(=O)Cc3ccccc3)CC2)cc1N1CCOCC1 | -4 | -9 | 6 | -13 | 3 | 5
Cn1nc(C(F)(F)F)c2cc(C(=O)Nc3ccc(Cl)cc3)sc21 | 13 | 83 | -30 | 23 | 64* | 6
O=C(Nc1ccc2c(c1)OCO2)[C@@H]1[C@@H]2C(=O)N(C3CCCCC3)C(=O)[C@@H]2C2c3ccccc3C=CN21 (stereo partly drawn) | 1 | -11 | . | 45 | 53* | .
CN(C)c1ccc(P(=O)(Nc2ccccc2)N2CCOCC2)c(NC(=O)c2cccs2)c1 (stereo not drawn) | 0 | -5 | -4 | 18 | 12 | -2
